# The panel holds about 83,000 compounds, 20% with a hit somewhere; the sample as a whole holds those more often.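 Negative percent growth values reflect cell death: -40 means 40% of the cells present at the start died, and -100 means all died.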 The source made the active and inactive calls. The calls were made as follows: active = growth percent below 10; inactive = the rest.
# Tested on: NCI-H322M lung
# Test: NCI-60 one-dose screen, 48 h (100 = growth as untreated, 0 = no growth, -100 = all killed)
# Settings: 10 µM unless noted
row,Compound,growth
1,COc1c(F)ccc(C(=O)Nc2ccc3nc(NC(=O)C4CCCN(S(=O)(=O)c5cccc(C(F)(F)F)c5)C4)sc3c2)c1F (stereo not drawn),98.9% (inactive)
2,Cc1ccc(S(=O)(=O)c2nc(S(=O)(=O)c3ccc(C)cc3)c(Cl)s2)cc1,89.7% (inactive)
3,COc1ccc2c(c1)c(-c1cc3nc(-c4cn(C)c5ncc(Br)cc45)cc(N)n3n1)cn2C,-39.8% (active)
4,COc1cccc(-c2nc(Nc3ccc(S(N)(=O)=O)cc3)c3ccccc3n2)c1,50.3% (inactive)
5,CCS(=O)(=O)N1CCCC(C(=O)Nc2nc3ccc(NC(=O)c4ccc(F)c(OC)c4F)cc3s2)C1 (stereo not drawn),82.3% (inactive)
6,C=C1CCC2C3(C)COC(c4ccccc4)OC3CCC2(C)C1CC(Sc1ccccc1)C1=CCOC1=O (stereo not drawn),80.5% (inactive)
7,Cc1cccc(-c2nc(Nc3cccc(S(N)(=O)=O)c3)c3ccccc3n2)c1,52.2% (inactive)
8,Brc1ccc(-c2n(Cc3ccc4ccccc4c3)c(-c3ccccc3)c(-c3ccccc3)[n+]2Cc2ccc3ccccc3c2)cc1,-99.1% (active)
9,Cc1cc2nc3c([nH]c2cc1C)c1ccc(=O)cc1n3CCN(C)C,39.9% (inactive)
10,N=C1N=C(SCc2nc3ccccc3[nH]2)NC(=O)/C1=C/c1ccc(Cl)cc1,103% (inactive)
11,COc1c(F)ccc(C(=O)Nc2ccc3nc(NC(=O)C4CCCN(S(=O)(=O)c5ccc(Br)c(F)c5)C4)sc3c2)c1F (stereo not drawn),94.5% (inactive)
12,C=C1CC[C@@H]2[C@]3(C)COC(c4cn[nH]c4-c4ccc(Br)cc4)O[C@@H]3CC[C@@]2(C)[C@@H]1C/C=C1/C(=O)OCC1O (stereo partly drawn),32% (inactive)
13,Cc1ccc2c(c1)nc(-c1ccccc1)n2CC(=O)N=Nc1c(O)[nH]c2ccc(Br)cc12,-46.4% (active)
14,Cn1nc(C(F)(F)F)cc1-c1cc(Cl)c(COc2ccc(Cl)cc2)c(-c2ccc(Cl)c(C(F)(F)F)c2)c1O,6.41% (active)
15,Cc1occc1C(=O)NN1C(=O)/C(=C/C=C/c2ccc([N+](=O)[O-])o2)SC1=S,66.8% (inactive)
16,O=c1cc(-c2ccccc2)oc2cc(OCCCC[P+](c3ccccc3)(c3ccccc3)c3ccccc3)cc(O)c12,-100% (active)
17,COc1c(F)ccc(C(=O)Nc2ccc3nc(NC(=O)C4CCCN(S(=O)(=O)c5cccc(Br)c5)C4)sc3c2)c1F (stereo not drawn),94% (inactive)
18,C=C1CC[C@@H]2[C@]3(C)COC(c4cn[nH]c4-c4ccc(F)cc4)O[C@@H]3CC[C@@]2(C)[C@@H]1C/C=C1/C(=O)OCC1O (stereo partly drawn),44% (inactive)
19,CCCCCCCS(=O)(=O)N1CCCC(C(=O)Nc2nc3ccc(NC(=O)c4ccc(F)c(OC)c4F)cc3s2)C1 (stereo not drawn),77.7% (inactive)
20,C=C1CCC2C3(C)COC(c4ccccc4)OC3CCC2(C)C1CC(NCc1ccccc1)C1=CCOC1=O (stereo not drawn),90.8% (inactive)
21,O=C(/C=C/Nc1ccc2oc(=O)ccc2c1)c1cc2cc(Br)ccc2oc1=O,104% (inactive)
22,O=C(Cn1c(/C=C/c2ccccc2)nc2ccccc2c1=O)Nc1ccc(Cl)cc1,74.8% (inactive)
23,CC(C)CCNC(=O)N/C(N)=N/c1nc2ccccc2s1,83.1% (inactive)
24,Cn1cc(-c2cc(N)n3nc(-c4c[nH]c5ccccc45)cc3n2)c2cccnc21,44.7% (inactive)
25,CN(C)c1nc(NCCNS(=O)(=O)c2ccc(C(=O)/C=C/c3ccc(Cl)cc3)cc2)nc(Nc2ccc(F)cc2)n1,6.91% (active)

# Tested on: HOP-62 NSCLC
# Test: as above
# Settings: 10 µM unless noted
row,Compound,growth
1,CN(C)c1nc(NCCNS(=O)(=O)c2ccc(C3=Nc4c(N)nc(N)nc4NC(c4ccc(C(F)(F)F)cc4)C3)cc2)nc(Nc2ccc(F)cc2)n1 (stereo not drawn),56.1% (inactive)
2,COc1ccc(-c2nc3cc(C)ccc3n2CC(=O)N=Nc2c(O)[nH]c3ccccc23)cc1,10.4% (inactive)
3,NS(=O)(=O)c1ccc(CCNC(=O)CSc2ccc(-c3ccc(Br)cc3)nn2)cc1,75.9% (inactive)
4,O=C(COc1ccc2c(c1)CCCC(=O)N2)NCc1ccccc1,92.5% (inactive)
5,CC1=C(C#N)C2=NNCC(c3ccccc3)=NN2C(c2ccccc2)=C1,85.6% (inactive)
6,CC1CCCCN1CCCNC(=O)N/C(N)=N/c1nc2ccccc2s1 (stereo not drawn),59.6% (inactive)
7,Cc1nc(Nc2ccccn2)sc1C(=O)CC(SCC(=O)Nc1ccc(Cl)cc1)c1ccccc1F (stereo not drawn),10.1% (inactive)
8,CCCSc1nc(Nc2ccc(S(N)(=O)=O)cc2)c(C#N)c(-c2cc(OC)c(OC)c(OC)c2)n1,32.5% (inactive)
9,Clc1cccc(N/N=C/c2c[nH]c3ccc(Br)cc23)n1,54.1% (inactive)
10,Cc1ccc(S(=O)(=O)c2nc(S(=O)(=O)c3ccc(C)cc3)c(N3CCN(C)CC3)s2)cc1,99.9% (inactive)
11,COc1c(F)ccc(C(=O)Nc2ccc3nc(NC(=O)C4CCCN(S(=O)(=O)c5ccc(C(F)(F)F)cc5)C4)sc3c2)c1F (stereo not drawn),94.6% (inactive)
12,COc1ccc(-c2ccnc(SCc3cc4ccccc4[nH]c3=O)n2)cc1,32.3% (inactive)
13,Cc1ccc(C2=NN(c3nc(-c4cc5ccccc5oc4=O)cs3)C(c3ccc(C)cc3)C2)cc1 (stereo not drawn),91.2% (inactive)
14,COc1c(F)ccc(C(=O)Nc2ccc3nc(NC(=O)C4CCCN(S(=O)(=O)c5cccc(C(F)(F)F)c5)C4)sc3c2)c1F (stereo not drawn),99% (inactive)
15,Cc1ccc(S(=O)(=O)c2nc(S(=O)(=O)c3ccc(C)cc3)c(Cl)s2)cc1,105% (inactive)
16,COc1ccc2c(c1)c(-c1cc3nc(-c4cn(C)c5ncc(Br)cc45)cc(N)n3n1)cn2C,-21.1% (active)
17,COc1cccc(-c2nc(Nc3ccc(S(N)(=O)=O)cc3)c3ccccc3n2)c1,58.9% (inactive)
18,CCS(=O)(=O)N1CCCC(C(=O)Nc2nc3ccc(NC(=O)c4ccc(F)c(OC)c4F)cc3s2)C1 (stereo not drawn),80.6% (inactive)
19,C=C1CCC2C3(C)COC(c4ccccc4)OC3CCC2(C)C1CC(Sc1ccccc1)C1=CCOC1=O (stereo not drawn),88.6% (inactive)

row,Compound,growth
1,Cc1cccc(-c2nc(Nc3cccc(S(N)(=O)=O)c3)c3ccccc3n2)c1,80.2% (inactive)
2,Brc1ccc(-c2n(Cc3ccc4ccccc4c3)c(-c3ccccc3)c(-c3ccccc3)[n+]2Cc2ccc3ccccc3c2)cc1,-83.4% (active)
3,Cc1cc2nc3c([nH]c2cc1C)c1ccc(=O)cc1n3CCN(C)C,43.2% (inactive)
4,N=C1N=C(SCc2nc3ccccc3[nH]2)NC(=O)/C1=C/c1ccc(Cl)cc1,102% (inactive)
5,COc1c(F)ccc(C(=O)Nc2ccc3nc(NC(=O)C4CCCN(S(=O)(=O)c5ccc(Br)c(F)c5)C4)sc3c2)c1F (stereo not drawn),105% (inactive)
6,C=C1CC[C@@H]2[C@]3(C)COC(c4cn[nH]c4-c4ccc(Br)cc4)O[C@@H]3CC[C@@]2(C)[C@@H]1C/C=C1/C(=O)OCC1O (stereo partly drawn),-46.1% (active)
7,Cc1ccc2c(c1)nc(-c1ccccc1)n2CC(=O)N=Nc1c(O)[nH]c2ccc(Br)cc12,-58.7% (active)
8,Cn1nc(C(F)(F)F)cc1-c1cc(Cl)c(COc2ccc(Cl)cc2)c(-c2ccc(Cl)c(C(F)(F)F)c2)c1O,-40.9% (active)
9,Cc1occc1C(=O)NN1C(=O)/C(=C/C=C/c2ccc([N+](=O)[O-])o2)SC1=S,-9.58% (active)
10,O=c1cc(-c2ccccc2)oc2cc(OCCCC[P+](c3ccccc3)(c3ccccc3)c3ccccc3)cc(O)c12,-63.6% (active)
11,COc1c(F)ccc(C(=O)Nc2ccc3nc(NC(=O)C4CCCN(S(=O)(=O)c5cccc(Br)c5)C4)sc3c2)c1F (stereo not drawn),107% (inactive)
12,C=C1CC[C@@H]2[C@]3(C)COC(c4cn[nH]c4-c4ccc(F)cc4)O[C@@H]3CC[C@@]2(C)[C@@H]1C/C=C1/C(=O)OCC1O (stereo partly drawn),-10.7% (active)
13,CCCCCCCS(=O)(=O)N1CCCC(C(=O)Nc2nc3ccc(NC(=O)c4ccc(F)c(OC)c4F)cc3s2)C1 (stereo not drawn),60.8% (inactive)
14,C=C1CCC2C3(C)COC(c4ccccc4)OC3CCC2(C)C1CC(NCc1ccccc1)C1=CCOC1=O (stereo not drawn),85.1% (inactive)
15,O=C(/C=C/Nc1ccc2oc(=O)ccc2c1)c1cc2cc(Br)ccc2oc1=O,95.4% (inactive)
16,O=C(Cn1c(/C=C/c2ccccc2)nc2ccccc2c1=O)Nc1ccc(Cl)cc1,57.9% (inactive)
17,CC(C)CCNC(=O)N/C(N)=N/c1nc2ccccc2s1,73.6% (inactive)
18,Cn1cc(-c2cc(N)n3nc(-c4c[nH]c5ccccc45)cc3n2)c2cccnc21,62.6% (inactive)
19,CN(C)c1nc(NCCNS(=O)(=O)c2ccc(C(=O)/C=C/c3ccc(Cl)cc3)cc2)nc(Nc2ccc(F)cc2)n1,15.4% (inactive)
